Shown are actives, neighbours in structure and some others; about 4.2% of the full set was active somewhere.
Mac1 fbg inh: blocks human CD11b/CD18 adhesion to fibrinogen; P05107+P11215; K562 CD11b/CD18 adhesion to fibrinogen, ATPlite luminescence; Mn2+ added to activate the integrin; inhibition, % at 10 µM; 93,000 tested, 0.54% active; AID 1497;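 active means primary inhibition of 50% or more at 10 µM, then 40% or more on retest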
Cav3 T inh: inhibitors of human Cav3.2 T-type calcium channel; O95180; Cav3.2-expressing cells, Fluo-4 calcium fluorescence FDSS; hits give low values; B-score at 10 µM; 100,000 tested, 4% active; AID 449739;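 active means single-dose well whose peak fluorescence ratio is a statistical outlier from its plate by either plate-standardised score or position-corrected B-score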
Ec RNAP inh: Escherichia coli RNA polymerase inhibition. inhibition, %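 (tested at 10 µM)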. AID 559. E. coli RNA polymerase, fluorescence transcription assay. P0A8V2. 62,000 tested, 0.2% active; in the data active means inhibition above about 20%
PTK2B oligo ant: Pyk2 (human) oligomerization antagonism | Q14289 | Q293 cells, Pyk2 FERM NanoBiT luminescence; hits give low values | z-score (the deposit names both 25 µM and 10 µM) | 99,000 tested, 0.83% active | AID 1347419;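 active means Z-score of -3 or lower, scaled per plate to the spread of control and sample wells; inactive means z-score above -3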;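 further: negative z-score means lost luminescence so less FERM oligomerization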
Mac1 fbg enh: increases human CD11b/CD18 adhesion to fibrinogen; P05107+P11215; 93,000 tested, 0.07% active; activation, % at 10 µM; K562 CD11b/CD18 adhesion to fibrinogen, ATPlite luminescence; AID 1499;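 active means 10 µM primary screen giving 50% or more activity, confirmed by 40% or more on retest at that dose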
Numbers stand for hits; - = inactive; . = no result shown.

SMILES	Mac1 fbg inh	Cav3 T inh	Ec RNAP inh	PTK2B oligo ant	Mac1 fbg enh
CCCCOc1ccc(S(=O)(=O)NC(=O)NCc2ccc(OCCC)cc2)cc1	.	-3.54	.	-	.
Cc1cc(NC(=O)COC(=O)C(Nc2ccc(C(F)(F)F)cc2Cl)C(C)C)no1 (configuration not stated)	.	-4.5	-	-	.
CC1(C)CN(c2ccccc2)N(Cc2ccc(F)cc2)C1=O	.	-	.	-	.
O=C(/C=C(\O)c1ccc(Cl)cc1)C(=O)NNC(=O)C(O)(c1ccccc1)c1ccccc1	-	-8.6	.	-	-
O=S(=O)(Nc1ncnc2sc3c(c12)CCC3)c1ccc2ccccc2c1	-	-4.7	.	-	-
Cn1cccc1Cc1nnc(SCC(=O)Nc2ccc(F)cc2)n1CCc1ccccc1	-	-7.4	-	.	-
O=C(CSc1nnc(CNC(=O)c2cccs2)o1)Nc1cccc(C(F)(F)F)c1	-	-5.5	-	-	-
CNc1nc(Nc2ccc(C(C)=O)cc2)nc(OC(C(F)(F)F)C(F)(F)F)n1	-	-	-	-3.2	-
CCCc1nn(C)c2c1C(c1cccnc1)C(C#N)=C(N)O2 (configuration not stated)	.	-	-	-	.
Cc1ccc(CN2C(=O)C(C)(C)Oc3ccc(C(=O)N4CCCCC4)cc32)cc1	-	-5.2	-	-	-
COc1ccc(NC(=O)C(Sc2nnc3ccccn23)c2ccccc2)cc1Cl (configuration not stated)	-	.	.	.	-
N#Cc1ccc(CSc2nnc(-c3cccc(S(=O)(=O)N4CCCCC4)c3)o2)cc1	-	-7.5	-	-	-
COc1ccccc1/C=C(/C(=O)OCC(=O)N(C)Cc1ccccc1)c1ccccc1	-	.	.	.	-
O=C(CSc1nnc(CNC(=O)c2cccs2)o1)NC1CCCC1	.	-	-	-	.
COc1nc(NCc2ccco2)nc(NC2CCCCC2)n1	.	-4.04	.	-	.
O=S(=O)(Cc1cc(Sc2ccc(Cl)cc2)nc(-c2ccccc2)n1)c1ccccc1	-	-4	.	-	-
Cc1ccccc1OCC(=O)Nc1ccccc1N1CCCCC1	-	-	-	-	-
C=C(C)Cn1c(SCC#N)nc2ccccc2c1=O	-	.	-	-	-
Cc1ccc(CCC2C3=C(CCCC3=O)OC3=C2C(=O)CCC3)cc1	-	-	.	-	-
O=C(c1ccco1)N(Cc1ccco1)c1ccc(O)cc1	-	-	-	-	-
COC(=O)C(C)N(C(=O)c1cccc2ccccc12)c1c(C)cccc1C (configuration not stated)	-	-7.1	.	-	-
Cc1ccc(NC(=O)C2c3ccccc3Oc3ccccc32)c(C)c1	-	.	.	.	-
CC1(C)CC(=O)C2=C(C1)OC1=C(C(=O)CC(C)(C)C1)C2c1ccc(O)cc1O	-	-4.7	-	-	-
COc1ccc(-c2cnc(N)nc2-c2ccc(OC)cc2O)cc1	-	-	-	-3.1	-
O=C(NC1CCCCC1)N(Cc1ccccc1)Cc1ccco1	-	-9.1	-	-	-
SMILES	Mac1 fbg inh	Cav3 T inh	Ec RNAP inh	PTK2B oligo ant	Mac1 fbg enh
COc1ccc(N2C(=O)NC(NC(=O)c3ccncc3)(C(F)(F)F)C2=O)cc1 (configuration not stated)	.	-	.	-	.
COc1cc(C[C@@H](CO)[C@H](CO)Cc2ccc(O)c(OC)c2)ccc1O	.	-	.	.	.
O=C(COC(=O)Cc1cccc(C(F)(F)F)c1)Nc1ccccc1	-	.	.	.	-
Cc1ccc(SCCNC(=S)Nc2cc(C)ccc2C)cc1	-	-4.1	.	-	-
O=C(N/N=C/c1ccc2cccc(OCc3ccccc3)c2n1)c1ccc(Br)cc1	.	-3.97	.	-	.
CC(NC(=O)Nc1nnc(C(F)(F)F)s1)(C(F)(F)F)C(F)(F)F	99	-7.7	.	-	-
CC(=O)N(Cc1c(C)nn(-c2ccccc2)c1Cl)c1ccc(Cl)cc1	.	-8.3	.	-	.
COc1ccccc1N1CCN(C(=O)CCCN2C(=O)c3cccc4cccc(c34)C2=O)CC1	-	.	.	.	-
CCCn1c(SCC(=O)Nc2ccccc2N2CCCCC2)nc2c1c(=O)n(C)c(=O)n2C	-	-4.4	-	-	-
COc1ccc(/C=N/NC(=O)Cc2csc(Nc3cccc(C(F)(F)F)c3)n2)cc1C	-	-3.9	.	-	-
Cc1c(N2C(=O)c3ccc(Br)cc3C2=O)c(=O)n(-c2ccccc2)n1C	.	-4.4	.	-	.
CCOC(=O)C1=C(c2ccccc2)NC(SCC(=O)Nc2cccc(C)c2)=C(C#N)C1c1ccco1 (configuration not stated)	-	-	-	-4.03	-
O=C(CN1/C(=C(/O)c2ccccc2)C(=O)c2ccccc2S1(=O)=O)c1ccccc1	-	-6.9	.	-	-
COc1nc(NCc2ccco2)nc(N2CCC(C)CC2)n1	-	.	-	-	-
N#CC(C(=O)NC1CCCCC1)=C1CCCCCC1	.	.	.	-	.
CCOC(=O)c1nn(-c2ccccc2)c(C#N)c1NC(=O)c1nn(CC)cc1Br	-	-	-	-3.5	-
COc1cccc(OCCCCSc2ncccn2)c1	-	-	-	-	-
O=S(=O)(Nc1cccc(CCc2ccccn2)c1)c1ccc2ccccc2c1	.	-4.4	.	-	.
O=[N+]([O-])c1ccc(N=Nc2ccc(O)cc2O)cc1	94	-8.8	.	-	-
Cc1cnc(C(=O)Nc2nc(-c3ccccc3)cs2)cn1	-	.	.	.	-
COc1ccc(N=CC2=C(Nc3ccc(OC)cc3)c3c(C)nn(-c4ccccn4)c3CC2)cc1	.	-4.2	.	.	.
c1ccc(Nc2nc(-c3cccs3)cs2)nc1	.	-5	-	-	.
COc1ccc(C2=NC(=O)/C(=C\c3cc(OC)c(OC)c(OC)c3)O2)cc1	-	.	.	.	-
COc1ccc(Nc2oc(-c3cccs3)nc2C#N)cc1	.	-4.4	-	-	.
CC1OC(Oc2ccc3ccc(=O)oc3c2-c2c(O)ccc3cc(Oc4ccc5ccc(=O)oc5c4)c(=O)oc23)C(O)C(O)C1O (configuration not stated)	.	-	.	.	.
SMILES	Mac1 fbg inh	Cav3 T inh	Ec RNAP inh	PTK2B oligo ant	Mac1 fbg enh
CCC(C(=O)NC(C)(C)C)N(C(=O)Cn1nnc(-c2ccccc2F)n1)c1cccc2c1CCCC2 (configuration not stated)	-	-	.	-	-
COC(=O)c1ccc(OC)cc1OCC(=O)N1CCN(c2ccc(F)cc2)CC1	-	-	.	-	-
COc1ccc([N+](=O)[O-])cc1/C=N/NC(=O)/C(=C\c1cccs1)NC(=O)c1ccccc1	.	-	.	-	.
O=[N+]([O-])c1ccc(O)c(N=Cc2sc3ccccc3c2O)c1	.	.	.	-	.
Cc1csc(NC(=O)CCCSc2nc3ccccc3s2)n1	-	-	-	-	-
CC(C)(C)c1ccc(-c2nnc(SCCC#N)n2C2CCCC2)cc1	-	-4.4	-	-	-
CCC(=O)N(Cc1ccco1)c1nc(C(=O)Nc2ccc(Cl)cc2)c(C)s1	-	.	.	.	-
COc1cccc2c1C(=O)c1c(O)c3c(c(O)c1C2=O)C[C@@](O)(C(C)=O)C[C@@H]3O[C@H]1C[C@H](N)[C@H](O)[C@H](C)O1	.	.	-	.	.
